Compound activity (PubChem BioAssay)
MPTP inh = blocks calcium-induced mitochondrial swelling. inhibition, % at 10 µM. isolated mouse mitochondria, Ca2+ swelling absorbance, 30 min. AID 602449. 360,000 compounds, 1.4% hits;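 active = inhibition of 50% or more, scaled per plate between neutral and stimulator controls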
CSC inhib = cancer stem cell inhibition; inhibition, % at 7.5 µM; 300,000 compounds, 1.1% hits; cancer stem cell-like cells viability, luminescence; in the data active = inhibition above about 75%; inconclusive = no clear call, values can overlap the other calls; tested in HMLE shEcad cells
Mdm2-MdmX inh = disrupts the human Mdm2-MdmX interaction | SaOS-2 split-luciferase Mdm2/MdmX complementation, luminescence | O15151+Q00987 | inhibition, % at 8 µM | 330,000 compounds, 3% hits;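 active = inhibition of at least 50% at 8 µM in the primary screen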
Target sequence (O15151 whole entry, looked up): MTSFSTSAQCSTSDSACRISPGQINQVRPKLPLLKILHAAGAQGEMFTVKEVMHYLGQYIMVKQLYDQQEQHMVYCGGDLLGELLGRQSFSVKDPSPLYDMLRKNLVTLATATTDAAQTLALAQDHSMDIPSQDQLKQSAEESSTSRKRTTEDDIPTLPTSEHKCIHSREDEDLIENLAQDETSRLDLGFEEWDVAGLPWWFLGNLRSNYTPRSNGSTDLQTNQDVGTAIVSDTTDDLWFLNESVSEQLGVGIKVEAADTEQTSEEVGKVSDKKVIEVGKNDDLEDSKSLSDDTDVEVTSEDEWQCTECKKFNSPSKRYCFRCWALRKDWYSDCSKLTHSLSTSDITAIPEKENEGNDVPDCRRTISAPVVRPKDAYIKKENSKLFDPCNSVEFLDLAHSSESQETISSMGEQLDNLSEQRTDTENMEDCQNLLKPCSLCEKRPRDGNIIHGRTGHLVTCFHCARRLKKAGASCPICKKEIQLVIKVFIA
Target sequence (Q00987 whole entry, looked up): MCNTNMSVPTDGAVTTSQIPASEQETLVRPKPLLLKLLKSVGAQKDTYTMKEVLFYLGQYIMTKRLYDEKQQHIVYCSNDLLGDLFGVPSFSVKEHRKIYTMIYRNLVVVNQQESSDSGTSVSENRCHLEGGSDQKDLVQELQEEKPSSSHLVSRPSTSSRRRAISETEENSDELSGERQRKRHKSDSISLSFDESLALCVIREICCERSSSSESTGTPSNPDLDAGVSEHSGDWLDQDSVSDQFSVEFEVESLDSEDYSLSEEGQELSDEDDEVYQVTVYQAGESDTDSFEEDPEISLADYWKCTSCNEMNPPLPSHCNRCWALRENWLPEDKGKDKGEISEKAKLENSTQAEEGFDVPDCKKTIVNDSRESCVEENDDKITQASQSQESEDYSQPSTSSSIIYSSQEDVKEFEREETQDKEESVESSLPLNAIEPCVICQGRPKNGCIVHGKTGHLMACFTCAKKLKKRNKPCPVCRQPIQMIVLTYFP
Beta cell apopt = blocks beta cell apoptosis; INS-1E cytokine-induced death, ATP luminescence, 48 h; percent of positive-control rescue, neutral wells zero; protection from apoptosis, % (no concentration beside the values); 300,000 compounds, 0.8% hits; AID 435005;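 active = Every replicate reaches about 75%, or at least half do and their mean reaches it too, limit read from the data; inconclusive = At least half of replicates reach the limit but their mean does not; inactive = Under half of replicates reach the limit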;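 also: higher means more ATP so stronger rescue from cytokine killing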
Calb FLC = affects C. albicans growth with fluconazole; C. albicans CaCi-2 (fluconazole-resistant clinical isolate) + fluconazole, Alamar Blue growth, 48 h; growth inhibition, % (no concentration beside the values); 300,000 compounds, 0.57% hits; AID 1979;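 active = growth inhibition above about 58% in most replicates, limit read from the data, passing the limit was not always enough; inconclusive = exactly half the replicates above a set limit; inactive = most replicates below a set limit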;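 also: all wells also contain fluconazole at 8 µg/ml as a sub-toxic cotreatment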
Mdm2-MdmX conf = human Mdm2/MdmX binding inhibition, confirmed; shares compounds with Mdm2-MdmX inh; luminescent assay; inhibition, % at 8 µM; 10,000 compounds, 55% hits; in the data active = inhibition above about 40%
Full FLuc ctr = inhibits full-length luciferase, flagging false Mdm2/MdmX hits | SaOS-2 full-length luciferase counterscreen, luminescence | 6,200 compounds, 77% hits | shares compounds with Mdm2-MdmX inh | inhibition, % at 8 µM;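 active = mean inhibition at 8 µM reaching about 37%, which flags the compound as non-specific, limit read from the data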;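 also: p53-null SaOS-2 cells with luciferase driven by a doxycycline-inducible promoter; compound on cells about two nights before reading with doxycycline added after day one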
MPTP counter = Rhodamine 123 counter-screen of mitochondrial pore hits. shares compounds with MPTP inh. AID 624504. isolated mitochondria, membrane potential, Rhodamine 123 fluorescence. 5,000 compounds, 78% hits. inhibition, % at 10 µM; in the data active = inhibition above about 22%
MPTP swell DR = MPTP inhibition, dose response swelling confirmation | AID 651561 | isolated mitochondria swelling, absorbance | IC50, µM | 780 compounds, 58% hits | shares compounds with MPTP inh; in the data active = IC50 below about 20 µM
MPTP cs DR = MPTP inhibitor counter-screen activity, dose response; IC50, µM; isolated mitochondria counterscreen, fluorescence read-out; shares compounds with MPTP inh; AID 651564; 780 compounds, 49% hits; in the data active = IC50 below about 80 µM
Numbers stand for hits; n = inactive; u = inconclusive; x = no result shown. This is a sample that favours compounds with a hit; in the whole collection about 4.8% have one here.

SMILES	MPTP inh	CSC inhib	Mdm2-MdmX inh	Beta cell apopt	Calb FLC	Mdm2-MdmX conf	Full FLuc ctr	MPTP counter	others
COc1ccc(/C(C)=N/Nc2cccc(C(=O)O)c2)cc1OC	n	n	n	n	n	x	x	x
Fc1ccc(Oc2nc(-c3ccccc3)nnc2C(F)(F)F)cc1	n	n	n	n	n	x	x	x
O=[N+]([O-])c1ccc(O)c(/C=N\N=C2c3ccccc3-c3ccccc32)c1	104.5	n	93.0	n	n	90.7	45.7	92.9
C[n+]1c2n(c3ccccc31)N=C(c1cc(C(C)(C)C)c(O)c(C(C)(C)C)c1)CS2	93.6	n	78.0	106.7	n	74.7	37.8	102.7
O=C(N/N=C/c1cn(-c2ccccc2)nc1-c1cccs1)c1ccc(Cl)cc1	69.7	n	51.7	n	n	n	x	65.0
Cc1c(Cc2ccccc2)c(=O)n2c([nH]c3ccccc32)c1C#N	84.2	n	61.3	n	n	41.6	57.2	73.9
O=C(NNc1ccccc1[N+](=O)[O-])Nc1ccccc1	n	n	n	n	n	x	x	x
CN(C)C(=O)C[C@@H]1CC[C@@H](NC(=O)C2CCC2)[C@@H](CO)O1	n	x	x	x	x	x	x	x
COc1ccc(-c2cc(C3CCN(c4ccc(C(C)=O)cc4[N+](=O)[O-])CC3)[nH]n2)cc1	83.8	75.9	51.8	n	n	46.4	51.4	80.8
Cc1sc(NC(=O)C2=COCCO2)nc1-c1ccc(Cl)cc1	n	x	n	n	n	x	x	x
COc1cccc(NC(=S)NC(C)c2ccc(OC)c(OC)c2)c1 (stereo not given)	n	n	n	n	n	x	x	x
CCC(NC(=O)Nc1nnc(C(F)(F)F)s1)(C(F)(F)F)C(F)(F)F	101.1	n	91.2	124.1	u	90.2	n	112.4
CC(C)C(=O)Nc1ccc(N2CCN(C(=O)c3cccs3)CC2)cc1	n	n	n	n	n	x	x	x
O=c1cc(-c2ccccc2)[nH]n1-c1ccccc1	n	x	x	x	x	x	x	x
O=C(CCSc1nc2ccccc2s1)N/N=C/c1c(O)ccc2ccccc12	77	80	82	85	n	82	n	63
O=C(c1cccs1)N1CCCC(c2nc3c(nnn3Cc3c(Cl)cccc3Cl)c(=O)[nH]2)C1 (stereo not given)	n	n	n	n	n	x	x	x
CC(C)(c1ccccc1)c1ccc(OCCCNCCO)cc1	94.4	n	53.9	x	x	n	x	n	MPTP swell DR=5.95;MPTP cs DR=n
CCN1C(=O)[C@@H]2[C@@H]3CN(S(=O)(=O)c4ccc(C)cc4)[C@@H](c4ccccc4F)[C@@H]3C(=O)C[C@@H]2C1=O	n	x	x	x	x	x	x	x
Cc1ccc(NS(=O)(=O)c2cc([N+](=O)[O-])ccc2NNC(=S)Nc2cc(C)ccc2C)c(C)c1	110	80	94	u	n	88	39	67
CCOc1ccc(CN(C)CC(O)COC(c2ccc(OC)cc2)c2ccc(OC)cc2)cc1 (stereo not given)	66.9	n	59.4	n	n	n	x	n	MPTP swell DR=14.8;MPTP cs DR=48.3
COc1cccc(-c2c(C#N)c(N)nc3c2c(C)nn3-c2ccccc2)c1O	n	n	n	n	n	x	x	x
Cc1cc(C(O)c2ncc(-c3ccccc3)[nH]2)ccc1F (stereo not given)	n	x	x	x	x	x	x	x
COc1cccc(CNCCc2c[nH]c3ccccc23)c1OCc1ccccc1	85.2	n	53.6	n	n	n	x	59.8
COc1ccc(CNC(=O)CN(Cc2ccco2)C(=O)CNS(=O)(=O)c2ccc(F)cc2)cc1	n	n	n	n	n	x	x	x
CC(C)Cc1csc(NC(=O)c2ccccc2Cl)c1C(=O)O	n	n	n	n	n	x	x	x
SMILES	MPTP inh	CSC inhib	Mdm2-MdmX inh	Beta cell apopt	Calb FLC	Mdm2-MdmX conf	Full FLuc ctr	MPTP counter	others
Cc1cc(N2CCN(C)CC2)ccc1NC(=O)c1ccc(-c2ccc(Cl)cc2)o1	54.4	u	51.9	n	n	45.4	74.2	n
O=C(c1ccccc1)c1coc2c1C(=O)c1ccccc1C2=O	n	n	n	n	n	x	x	x
Cc1ccc(C(=O)NC(=S)NNC(=O)c2ccc([N+](=O)[O-])cc2)cc1	n	n	n	n	n	x	x	x
Cc1nc(Nc2ccc(Cl)c(Cl)c2)sc1C(=O)Nc1ccccc1	82.2	88.0	52.1	86.4	n	n	x	64.5
O=[N+]([O-])c1ccc(NC(=S)NCCc2ccc(F)cc2)cc1	100	n	86	76	u	63	86	81
COC(=O)C(C)(C)ONC(=O)Nc1ccc(Br)cc1	n	n	n	n	n	x	x	x
Cc1ccc(-n2cc(CNCCCn3ccnc3C)c(-c3ccc(F)cc3)n2)cc1	59.5	n	73.0	n	n	n	x	n
c1cncc(CNc2ncnc3ccc(-c4ccc5c(c4)OCO5)cc23)c1	n	x	n	n	x	x	x	x
COc1ccc(CCNCC(O)COc2cccc(Br)c2)cc1 (stereo not given)	60.1	n	n	n	n	x	x	n	MPTP swell DR=5.13;MPTP cs DR=46.9
O=C(Nc1ccc(-n2ccc(C(F)(F)F)n2)cc1)Nc1cccc(Cl)c1	75	n	80	116	n	n	82	65
O=C(Nc1cccnc1)c1cccc(-c2cc3ccccc3oc2=O)c1	n	n	n	n	n	x	x	x
CC(=O)O[C@H]1CC[C@]2(C)[C@H]3CC=C4[C@@H]5[C@@H](C)[C@H](C)CC[C@]5(C(=O)O)CC[C@@]4(C)[C@]3(C)CC[C@H]2C1(C)C	x	n	n	n	n	x	x	x
CCN1CCCC1CNC(=O)c1cc2c(-c3ccc(Cl)cc3)nn(C)c2s1 (stereo not given)	83.2	n	65.0	x	n	n	x	n	MPTP swell DR=11.2;MPTP cs DR=n
CN1CCCC(CN2c3ccccc3Sc3ccccc32)C1 (stereo not given)	81.7	n	51.4	x	x	n	x	n
O=C(COc1ccc([N+](=O)[O-])cc1)Nc1nnc(-c2cccnc2)s1	n	n	n	n	n	x	x	x
CCCn1c(CN2CCN(c3cccc(Cl)c3)CC2)nc2c1c(=O)n(C)c(=O)n2C	77.7	n	n	n	n	x	x	79.6
O=c1oc2c(-c3cccc(F)c3)cc(O)cc2s1	84	n	n	n	n	x	x	85
OCCN1CCN(CC(O)COc2ccc(C34CC5CC(CC(C5)C3)C4)cc2)CC1 (stereo not given)	91.0	112.5	94.7	n	n	72.7	n	n	MPTP swell DR=4.13;MPTP cs DR=55.2
COc1ccc(S(=O)(=O)c2cnc3ccccc3n2)cc1	n	n	n	n	n	x	x	x
C=CCC[C@@H](Cc1ccc(F)cc1)C(=O)OC[C@H](Cc1c[nH]c2ccccc12)NC(=O)[C@@H](CC=C)CC(=O)N[C@@H](CO)Cc1ccccc1	n	n	n	n	x	x	x	x
S=C(NNc1ccnc2cc(Cl)ccc12)Nc1ccc(Cl)cc1Cl	100.9	n	91.5	n	n	n	48.9	72.9
